{"source": "ChEMBL document CHEMBL3988442", "about": "“University of Dundee, Small-Polar-MMV Screening Library” (2021)", "tested_on": "Trypanosoma brucei", "assay": "Trypanosoma brucei 72 hour study", "assay_type": "functional, organism-based", "set-up": "scale not given: in the data most compounds retested in dose-response had high values", "note": "About 960 (1.5%) of roughly 66,000 compounds showed an effect of 50% or more. The list comes from a sample in which strong results are over-represented; it also holds similar structures and randomly drawn compounds.", "data": [{"compound": "CN1CCCC(c2ccnc(C(=O)NCC3CC3)c2)C1", "note": "(stereo not given)", "values": [{"measurement": "Percent Effect", "setting": "30.3 µM, […]", "result": -15.86, "unit": "%"}]}, {"compound": "Cn1cc(CN2CCCC3(CCCCN3S(C)(=O)=O)C2)cn1.O=C(O)C(F)(F)F", "note": "(stereo not given)", "values": [{"measurement": "Percent Effect", "setting": "30 µM, 30.03 µM", "result": -25.71, "unit": "%"}]}, {"compound": "COCC(=O)N1Cc2c(-c3cccc(C)c3)nc(N)nc2C1C", "note": "(stereo not given)", "values": [{"measurement": "Percent Effect", "setting": "30.3 µM, […]", "result": -11.02, "unit": "%"}]}, {"compound": "Cc1cccc(-c2nc(N)nc3c2CN(C(=O)c2ccncn2)C3C)c1", "note": "(stereo not given)", "values": [{"measurement": "Percent Effect", "setting": "30.3 µM, […]", "result": -0.8654, "unit": "%"}]}, {"compound": "Cc1cccc(-c2nc(N)nc3c2CN(C(=O)c2cc(C)n[nH]2)C3C)c1", "note": "(stereo not given)", "values": [{"measurement": "Percent Effect", "setting": "30.3 µM, […]", "result": 90.24, "unit": "%"}]}, {"compound": "Cc1ccc(CCNc2nc(-c3ccncc3)nc3c2CCNCC3)o1", "values": [{"measurement": "Percent Effect", "setting": "30.3 µM, […]", "result": -212, "unit": "%"}]}, {"compound": "c1csc(CCNc2nc(-c3ccncc3)nc3c2CCNCC3)c1", "values": [{"measurement": "Percent Effect", "setting": "30.3 µM, […]", "result": 104, "unit": "%"}]}, {"compound": "COCCNc1nc2c(c(NCCc3cccs3)n1)CCNCC2", "values": [{"measurement": "Percent Effect", "setting": "30 µM, 30.03 µM", "result": -24.48, "unit": "%"}]}, {"compound": "O=C(C1CCC1)N1CCO[C@H]2[C@H](OCCCn3cccn3)CC[C@@H]21.O=C(O)C(F)(F)F", "values": [{"measurement": "Percent Effect", "setting": "30.3 µM, […]", "result": -14.88, "unit": "%"}]}, {"compound": "CC(C)c1nnsc1CN1CCc2[nH]nc(-c3ccc(F)c(F)c3)c2C1", "values": [{"measurement": "Percent Effect", "setting": "30.3 µM, […]", "result": 8.442, "unit": "%"}]}, {"compound": "CC(C)c1nnsc1CN1CCc2[nH]nc(-c3ccc(Cl)cc3)c2C1", "values": [{"measurement": "Percent Effect", "setting": "30.3 µM, […]", "result": 100.2, "unit": "%"}]}, {"compound": "CCc1nc(C)sc1CN1CCc2[nH]nc(-c3ccc(F)c(F)c3)c2C1", "values": [{"measurement": "Percent Effect", "setting": "30.3 µM, […]", "result": 9.305, "unit": "%"}]}, {"compound": "Cn1nc(N2CCCC(C(=O)Nc3nc4ccccc4s3)C2)ccc1=O", "note": "(stereo not given)", "values": [{"measurement": "Percent Effect", "setting": "30 µM, 30.03 µM", "result": -10.15, "unit": "%"}]}, {"compound": "Cc1nc(COC[C@@H]2CCC[C@@]23CN(C)CCO3)cs1.O=C(O)C(F)(F)F", "values": [{"measurement": "Percent Effect", "setting": "30 µM, 30.03 µM", "result": 42.28, "unit": "%"}]}, {"compound": "Cc1ncc(C(=O)NC2CCN(CCOc3ccc(Br)cc3)CC2)s1", "values": [{"measurement": "Percent Effect", "setting": "30.3 µM, […]", "result": 9.7, "unit": "%"}]}, {"compound": "CCc1nnsc1C(=O)NC1CCN(CCOc2ccc(Br)cc2)CC1", "values": [{"measurement": "Percent Effect", "setting": "30.3 µM, […]", "result": 50.82, "unit": "%"}]}, {"compound": "Cc1nc(C(=O)NC2CCN(CCOc3ccc(Br)cc3)CC2)cs1", "values": [{"measurement": "Percent Effect", "setting": "30.3 µM, […]", "result": 34.31, "unit": "%"}]}, {"compound": "CN(C)CC1CN(C(=O)Cc2ccccc2)Cc2nccn2C1.O=C(O)C(F)(F)F", "note": "(stereo not given)", "values": [{"measurement": "Percent Effect", "setting": "30 µM, 30.03 µM", "result": -30.18, "unit": "%"}]}, {"compound": "CC(=O)N1CCC2(CCN(C(=O)c3ccc(Cl)c(C(F)(F)F)c3)C2)C1", "note": "(stereo not given)", "values": [{"measurement": "Percent Effect", "setting": "30 µM, 30.03 µM", "result": 28.83, "unit": "%"}]}, {"compound": "NC(=O)C1CCCN1Cc1cccc(NC(=O)c2cc(Cl)cc(Cl)c2)c1", "note": "(stereo not given)", "values": [{"measurement": "Percent Effect", "setting": "30 µM, 30.03 µM", "result": 26.87, "unit": "%"}]}, {"compound": "NC(=O)C1CCN(Cc2cccc(NC(=O)c3ccsc3)c2)CC1", "values": [{"measurement": "Percent Effect", "setting": "30 µM, 30.03 µM", "result": 50.19, "unit": "%"}]}, {"compound": "NC(=O)C1CCCN1Cc1cccc(NC(=O)c2ccsc2)c1", "note": "(stereo not given)", "values": [{"measurement": "Percent Effect", "setting": "30 µM, 30.03 µM", "result": 12.83, "unit": "%"}]}, {"compound": "O=C(c1cc(C2CCCCN2CCO)n[nH]1)N1CCOCC1.O=CO", "note": "(stereo not given)", "values": [{"measurement": "Percent Effect", "setting": "30.3 µM, […]", "result": -18.9, "unit": "%"}]}, {"compound": "CC(C)c1cc(C(=O)N2CCc3nc(C4CCCN4)ncc3C2)cs1.Cl", "note": "(stereo not given)", "values": [{"measurement": "Percent Effect", "setting": "30.3 µM, […]", "result": -27.95, "unit": "%"}]}, {"compound": "CCN(CC)Cc1ccc(C(=O)N2CCCC2c2cnn(C)c2)o1", "note": "(stereo not given)", "values": [{"measurement": "Percent Effect", "setting": "10 µM", "result": 2.271, "unit": "%"}]}, {"compound": "CN(CC(=O)Nc1ccccc1C(=O)NC1CC1)Cc1ccccc1Cl", "values": [{"measurement": "Percent Effect", "setting": "30 µM, 30.03 µM", "result": -3.79, "unit": "%"}]}, {"compound": "CNC(=O)CN(C)Cc1ccc(F)cc1Cl", "values": [{"measurement": "Percent Effect", "setting": "30 µM, 30.03 µM", "result": -10.17, "unit": "%"}]}, {"compound": "CCOc1cccc(CNc2ccccc2Cl)c1O", "values": [{"measurement": "Percent Effect", "setting": "30 µM, 30.03 µM", "result": -19.48, "unit": "%"}]}, {"compound": "CCOC(=O)c1ccccc1NC(=O)CN(C)Cc1ccccc1Cl.O=C(O)C(=O)O", "values": [{"measurement": "Percent Effect", "setting": "30 µM, 30.03 µM", "result": 103.8, "unit": "%"}]}, {"compound": "CCOc1ccccc1NC(=O)CN(C)Cc1ccccc1Cl", "values": [{"measurement": "Percent Effect", "setting": "30 µM, 30.03 µM", "result": 104.4, "unit": "%"}]}, {"compound": "CCOc1ccccc1NC(=O)NCc1ccoc1", "values": [{"measurement": "Percent Effect", "setting": "30 µM, 30.03 µM", "result": -38.02, "unit": "%"}]}, {"compound": "O=C(NCCc1cccs1)[C@H]1CO[C@H]2CCN(CC3CC3)C[C@H]2C1.O=C(O)C(F)(F)F", "values": [{"measurement": "Percent Effect", "setting": "30.3 µM, […]", "result": -52.96, "unit": "%"}]}, {"compound": "CN(CC(=O)c1ccc2[nH]c(=O)[nH]c2c1)Cc1ccc2c(c1)OCO2", "values": [{"measurement": "Percent Effect", "setting": "30.3 µM, […]", "result": 2.207, "unit": "%"}]}, {"compound": "CCOCC(O)CN1CCN(C(=O)c2ccc(N(C)C)nn2)CC1", "note": "(stereo not given)", "values": [{"measurement": "Percent Effect", "setting": "30.3 µM, […]", "result": -26.53, "unit": "%"}, {"measurement": "Percent Effect", "setting": "10 mM, 10 mM as filed; unlikely as a test dose", "result": -123.6, "unit": "%"}]}, {"compound": "Cc1noc(NC(=O)c2ccc(C)c(F)c2)n1", "values": [{"measurement": "Percent Effect", "setting": "30 µM, 30.03 µM", "result": 65.47, "unit": "%"}]}, {"compound": "COc1cc(C(=O)Nc2nc(C)no2)ccc1C", "values": [{"measurement": "Percent Effect", "setting": "30 µM, 30.03 µM", "result": 38.15, "unit": "%"}]}, {"compound": "Cc1noc(NC(=O)CCNC(=O)c2ccc(Br)cc2)n1", "values": [{"measurement": "Percent Effect", "setting": "30.3 µM, […]", "result": -27.06, "unit": "%"}]}, {"compound": "Cc1noc(NC(=O)c2ccc(Br)cc2)n1", "values": [{"measurement": "Percent Effect", "setting": "30 µM, 30.03 µM", "result": 95.54, "unit": "%"}]}, {"compound": "Cc1noc(NC(=O)c2cccc(Br)c2)n1", "values": [{"measurement": "Percent Effect", "setting": "30.3 µM, […]", "result": 69.68, "unit": "%"}]}, {"compound": "COc1cc(C(=O)Nc2nc(C)no2)ccc1OC(F)F", "values": [{"measurement": "Percent Effect", "setting": "10 µM", "result": -60.85, "unit": "%"}]}, {"compound": "Cc1noc(NC(=O)c2ccc(C#N)cc2)n1", "values": [{"measurement": "Percent Effect", "setting": "30.3 µM, […]", "result": -1.812, "unit": "%"}]}, {"compound": "COc1cc(C(=O)Nc2nc(C)no2)cc(OC)c1Br", "values": [{"measurement": "Percent Effect", "setting": "10 µM", "result": -27.84, "unit": "%"}]}, {"compound": "Cc1noc(NC(=O)c2ccccc2)n1", "values": [{"measurement": "Percent Effect", "setting": "30.3 µM, […]", "result": 22.26, "unit": "%"}]}, {"compound": "Cc1noc(NC(=O)c2ccc(OC(F)(F)F)cc2)n1", "values": [{"measurement": "Percent Effect", "setting": "30 µM, 30.03 µM", "result": 107.1, "unit": "%"}]}, {"compound": "Cc1noc(NC(=O)c2ccc(F)cc2)n1", "values": [{"measurement": "Percent Effect", "setting": "30.3 µM, […]", "result": 23.19, "unit": "%"}]}, {"compound": "Cc1ccc(C(=O)Nc2nc(C)no2)cc1", "values": [{"measurement": "Percent Effect", "setting": "30.3 µM, […]", "result": 24.35, "unit": "%"}]}, {"compound": "CN1CCc2c(C#N)c(NCCCN3CCOCC3)n3cnnc3c2C1.Cl.Cl", "values": [{"measurement": "Percent Effect", "setting": "30 µM, 30.03 µM", "result": 29.08, "unit": "%"}]}, {"compound": "CCOc1ccccc1CN1CCc2nc3ccsc3c(=O)n2CC1.Cl", "values": [{"measurement": "Percent Effect", "setting": "30.3 µM, […]", "result": -5.491, "unit": "%"}]}, {"compound": "CCOC1COC2(CCN(Cc3ccc(C)c(C)c3)CC2)C1.O=C(O)C(F)(F)F", "note": "(stereo not given)", "values": [{"measurement": "Percent Effect", "setting": "30.3 µM, […]", "result": 17.79, "unit": "%"}]}]}
